Test results: PubChem BioAssay (Tox21)
Records with an inconclusive call do not appear. Where a call stands in place of a potency, no number is given. The source made the active and inactive calls. Unless noted, calls follow the shape of the dose curve; as a rule, active = well fitted curve in the direction sought with a large enough effect in the repeat runs; inconclusive = weak or mixed curves; inactive = no such curve, though single readings can be large; an effect the other way counts as inactive or inconclusive.

Legend:
[1] = qHTS assay to identify small molecule antagonists of the thyroid receptor (TR) signaling pathway - cell viability counter screen (AID 743064); also: nearly all actives have a fitted effect of over 50% in size; also: potency is read from the fitted curve at half-maximal effect
How it was run: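 GH3.TRE-Luc rat pituitary cells carrying a TRE-luciferase reporter were treated with compound plus 1 nM T3 (final) for 23.5 h at 37 °C. Viability was then read in the same wells by CellTiter-Fluor fluorescence after a further 30 min.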

[2] = test system: thyroid hormone receptor (rat, GH3 cells); assay: qHTS assay to identify small molecule agonists of the thyroid receptor (TR) signaling pathway (AID 743066; calls by dose curve; also: potency is read from the fitted curve at half-maximal effect)
[3] = target: Estrogen receptor (Homo sapiens) (UniProt P03372); assay: qHTS assay to identify small molecule antagonists of the estrogen receptor alpha (ER-alpha) signaling pathway (AID 743069; active = well fitted curve in the direction sought with a large enough effect in the signal ratio in the repeat runs, not every such curve was filed as active; the % refers to the signal ratio)
How it was run: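 In this cell-based reporter format, GripTite HEK293 cells harbouring ER-alpha-UAS-bla were grown overnight with 2% charcoal-stripped FBS, dosed with DMSO-dissolved compounds, then challenged with 17beta-estradiol. After 18 hr at 37C, beta-lactamase activity was detected by FRET fluorescence.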

[4] = qHTS assay to identify small molecule antagonists of the estrogen receptor alpha (ER-alpha) signaling pathway - cell viability counter screen (AID 743074; calls by dose curve; also: nearly all actives have a fitted effect of over 45% in size; also: potency is read from the fitted curve at half-maximal effect)
[5] = target: Estrogen receptor (Homo sapiens) (UniProt P03372); assay: qHTS assay to identify small molecule agonists of the estrogen receptor alpha (ER-alpha) signaling pathway (AID 743075; calls by dose curve)
[6] = qHTS assay to identify small molecule antagonists of the estrogen receptor alpha (ER-alpha) signaling pathway using the BG1 cell line (AID 743080; calls by dose curve;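 also: BG1 cells stimulated with 17beta-estradiol alongside compound; series mostly up to about 70 µM; nearly all actives have a fitted effect of over 25% in size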)
How it was run: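 BG1Luc4E2, endogenous ER-alpha, 4xERE-luc; 5 d charcoal-stripped FBS, phenol red free; 24 h plating; cpd + 17beta-estradiol 21.5 h, 37 C/5% CO2; CellTiter-Fluor viability 30 min, then ONE-Glo luciferase 30 min RT.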

[7] = qHTS assay to identify small molecule antagonists of the estrogen receptor alpha (ER-alpha) signaling pathway using the BG1 cell line - cell viability counter screen (AID 743081);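 also: compound given together with 17beta-estradiol as the ER stimulus; series mostly up to about 70 µM; nearly all actives have a fitted effect of over 45% in size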
[8] = target: Aromatase (Homo sapiens) (UniProt P11511); assay: qHTS assay to identify aromatase inhibitors (AID 743083); also: series mostly up to about 70 µM; nearly all actives have a fitted effect of over 55% in size
[9] = target: Estrogen receptor (Homo sapiens) (UniProt P03372); assay: qHTS assay to identify small molecule agonists of the estrogen receptor alpha (ER-alpha) signaling pathway using the BG1 cell line (AID 743079); also: nearly all actives have a fitted effect of over 20% in size; also: potency is read from the fitted curve at half-maximal effect
[10] = qHTS assay to identify small molecule antagonists of the thyroid receptor (TR) signaling pathway (AID 743065); also: series mostly up to about 70 µM; nearly all actives have a fitted effect of over 55% in size
How it was run: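 GH3.TRE-Luc rat pituitary cells (two TREs driving luciferase) were dosed with compound, then stimulated with 1 nM T3 (final) for 23.5 h at 37 C. ONE-Glo luminescence was the read-out, with CellTiter-Fluor fluorescence as the cytotoxicity counter-screen.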

Estrogen receptor (Homo sapiens), sequence (P03372 whole entry, looked up): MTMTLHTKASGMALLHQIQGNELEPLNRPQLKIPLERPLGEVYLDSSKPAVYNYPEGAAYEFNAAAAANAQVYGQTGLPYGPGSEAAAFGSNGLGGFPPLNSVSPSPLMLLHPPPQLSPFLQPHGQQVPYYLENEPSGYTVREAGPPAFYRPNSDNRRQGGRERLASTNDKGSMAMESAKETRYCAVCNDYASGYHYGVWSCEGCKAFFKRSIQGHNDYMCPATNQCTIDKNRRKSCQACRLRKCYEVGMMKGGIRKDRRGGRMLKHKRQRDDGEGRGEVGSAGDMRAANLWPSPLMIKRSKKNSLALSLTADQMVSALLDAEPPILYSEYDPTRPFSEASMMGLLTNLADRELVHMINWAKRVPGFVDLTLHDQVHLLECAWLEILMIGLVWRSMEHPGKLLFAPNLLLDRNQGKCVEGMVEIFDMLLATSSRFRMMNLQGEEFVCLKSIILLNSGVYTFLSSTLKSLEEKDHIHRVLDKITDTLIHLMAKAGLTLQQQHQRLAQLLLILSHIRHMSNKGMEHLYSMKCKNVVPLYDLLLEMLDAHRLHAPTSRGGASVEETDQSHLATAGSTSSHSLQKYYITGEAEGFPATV
Aromatase (Homo sapiens), sequence (P11511 whole entry, looked up): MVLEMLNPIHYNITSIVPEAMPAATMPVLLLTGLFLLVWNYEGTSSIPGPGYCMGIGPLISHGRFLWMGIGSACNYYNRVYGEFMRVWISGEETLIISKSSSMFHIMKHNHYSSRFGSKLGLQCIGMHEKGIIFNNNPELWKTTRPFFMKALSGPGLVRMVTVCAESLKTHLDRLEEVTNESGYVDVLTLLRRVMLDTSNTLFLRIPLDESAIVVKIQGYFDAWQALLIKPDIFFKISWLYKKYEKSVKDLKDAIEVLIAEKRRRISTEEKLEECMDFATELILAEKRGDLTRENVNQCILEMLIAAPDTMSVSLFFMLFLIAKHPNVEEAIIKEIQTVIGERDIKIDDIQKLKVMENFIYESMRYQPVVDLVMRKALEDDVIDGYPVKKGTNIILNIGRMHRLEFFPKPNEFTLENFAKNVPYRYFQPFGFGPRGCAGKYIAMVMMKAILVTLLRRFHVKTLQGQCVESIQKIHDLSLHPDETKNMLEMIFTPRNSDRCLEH

Row | SMILES | Potency [1] | Potency [2] | outcome [3] | Potency [4] | Potency [5] | Potency [6] | outcome [7] | Potency [8] | Potency [9] | Potency [10]
1 | CC(C)CC(O)Cc1ccccc1 (configuration not stated) | inactive | inactive | inactive | inactive | inactive | inactive | inactive | inactive | – | –
2 | O=Cc1ccccc1S(=O)(=O)O | inactive | 68.5 µM (active) | – | inactive | – | – | – | inactive | – | –
3 | O=C1CC2(CCCC2)CC(=O)N1CCNCC1COc2ccccc2O1 (configuration not stated) | inactive | inactive | – | 21.3 µM (active) | – | – | inactive | inactive | – | –
4 | CCCCOCCCC | inactive | inactive | inactive | inactive | inactive | inactive | inactive | inactive | inactive | –
5 | C=CC(=O)OCC[N+](C)(C)C | inactive | inactive | inactive | – | inactive | inactive | inactive | inactive | inactive | –
6 | CCCC[O][Al]([O]CCCC)[O]CCCC | inactive | – | – | inactive | – | – | inactive | inactive | – | –
7 | CCCCc1ccc(Cl)cc1 | inactive | – | inactive | inactive | inactive | inactive | inactive | inactive | inactive | –
8 | CC(C)(O)CCCC1=CCC(C=O)CC1 (configuration not stated) | inactive | inactive | inactive | inactive | inactive | inactive | inactive | inactive | 58.1 µM (active) | –
9 | CC1(C)CC(N)CC(C)(C)N1 | inactive | inactive | – | inactive | – | – | inactive | inactive | – | –
10 | COC(=O)/C=C(\C)CCC=C(C)C | inactive | inactive | inactive | inactive | inactive | inactive | inactive | inactive | inactive | –
11 | CCO/C=C1\N=C(c2ccccc2)OC1=O | 68.3 µM (active) | inactive | – | inactive | – | – | inactive | inactive | – | –
12 | CCCCCCCCOCCC#N | inactive | inactive | – | inactive | – | – | inactive | – | – | –
13 | COC(=O)C(c1ccccc1Cl)N1CCc2sccc2C1 (configuration not stated) | inactive | inactive | – | inactive | – | inactive | inactive | inactive | – | –
14 | C/C(=N\O)c1ccc(OCC(=O)N2CCCCC2)cc1 | inactive | inactive | inactive | – | inactive | – | inactive | inactive | 4.22 µM (active) | –
15 | COC(=O)c1ccccc1Cl | inactive | inactive | – | inactive | – | – | inactive | inactive | – | –
16 | C=CCN(CC=C)CC=C | inactive | inactive | – | – | – | – | inactive | inactive | – | –
17 | Cc1cc(C)c(C)c(C)c1 | inactive | inactive | inactive | inactive | inactive | inactive | inactive | inactive | inactive | –
18 | BrCCOc1ccccc1 | inactive | – | inactive | inactive | inactive | inactive | inactive | inactive | inactive | –
19 | CC(C)OCCO | – | inactive | – | inactive | – | – | inactive | inactive | – | inactive
20 | C[C@]12C=CC(=O)C=C1[C@@H](F)C[C@@H]1[C@@H]2[C@@H](O)C[C@@]2(C)[C@H]1CC[C@]2(O)C(=O)CO | – | – | – | inactive | inactive | – | inactive | inactive | – | –
21 | CCCCNCC | – | – | inactive | inactive | inactive | inactive | inactive | inactive | inactive | –
22 | CC(CN1CC(=O)NC(=O)C1)N1CC(=O)NC(=O)C1 (configuration not stated) | – | inactive | inactive | inactive | inactive | – | inactive | inactive | inactive | –
23 | CCOC(=O)COc1ccc2c(C)c(CCN(CC)CC)c(=O)oc2c1Cl | – | inactive | inactive | inactive | inactive | inactive | inactive | inactive | inactive | –
24 | CCCC(=O)OC | – | inactive | inactive | inactive | inactive | inactive | inactive | inactive | inactive | –
25 | N=C(N)N | – | – | – | inactive | – | – | inactive | inactive | – | –
26 | O=C(O)CCCCCCCCCC(=O)O | – | inactive | inactive | inactive | inactive | inactive | inactive | inactive | inactive | –
